Test results from PubChem BioAssay (EPA / NIEHS).
Inconclusive results are not listed. A structure can be active in one record and inactive in another. Activity calls are given as the source filed them. Rule for the calls, unless noted: active = hit-call score of the fitted dose curve at least 0.9, where 1 is the maximum; inactive = score below 0.9.

Columns and labels:
[1] = ATG_Hpa5_TRANS: Attagene TRANS-FACTORIAL HepG2 Assay for human GAL4-Hpa5 Hepatocyte Transcription Factor Basal Promoter (AID 2282975; active = hit-call score of the fitted dose curve at least 0.9, where 1 is the maximum;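 note: hits are increases in reporter mRNA over DMSO baseline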); conditions: HepG2 Attagene GAL4-Hpa5 transcription reporter
Summary of the method: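 Gain-of-signal versus DMSO is fitted for reporter mRNA quantified by RT-PCR and capillary electrophoresis after 24 h exposure. This endpoint is an internal background marker in transiently transfected HepG2 cells carrying GAL4-UAS reporter units.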

[2] = target: Glucocorticoid receptor (Homo sapiens) (UniProt P04150); assay: ATG_GR_TRANS: Attagene TRANS-FACTORIAL HepG2 Assay for human Glucocorticoid Receptor (GR) (AID 2282978; active = hit-call score of the fitted dose curve at least 0.9, where 1 is the maximum;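 note: activators score as hits since higher reporter transcript over DMSO is fitted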); conditions: HepG2 Attagene TRANS GR reporter, mRNA transcription
Glucocorticoid receptor (Homo sapiens), sequence (P04150 whole entry, looked up): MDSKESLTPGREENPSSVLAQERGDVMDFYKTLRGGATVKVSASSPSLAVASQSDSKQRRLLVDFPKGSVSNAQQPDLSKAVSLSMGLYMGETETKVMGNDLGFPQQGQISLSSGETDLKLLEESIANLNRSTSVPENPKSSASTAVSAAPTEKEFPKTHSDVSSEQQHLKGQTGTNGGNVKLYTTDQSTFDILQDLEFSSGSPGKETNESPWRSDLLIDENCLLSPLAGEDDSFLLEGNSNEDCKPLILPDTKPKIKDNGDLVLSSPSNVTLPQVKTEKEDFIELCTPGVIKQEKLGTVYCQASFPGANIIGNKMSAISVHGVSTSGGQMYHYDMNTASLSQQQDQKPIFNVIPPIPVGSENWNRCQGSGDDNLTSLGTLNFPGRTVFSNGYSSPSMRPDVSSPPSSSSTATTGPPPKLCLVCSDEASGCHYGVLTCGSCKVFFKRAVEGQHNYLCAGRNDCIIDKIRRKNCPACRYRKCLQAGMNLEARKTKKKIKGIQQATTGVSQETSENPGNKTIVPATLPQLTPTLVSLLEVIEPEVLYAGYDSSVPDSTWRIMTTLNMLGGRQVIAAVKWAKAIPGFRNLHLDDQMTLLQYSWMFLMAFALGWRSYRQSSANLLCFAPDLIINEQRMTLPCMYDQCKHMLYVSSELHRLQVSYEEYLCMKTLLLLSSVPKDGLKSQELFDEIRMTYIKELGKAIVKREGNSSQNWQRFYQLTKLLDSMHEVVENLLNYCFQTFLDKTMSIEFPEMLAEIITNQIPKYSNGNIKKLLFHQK
Summary of the method: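 Multiplexed TRANS reporter system, HepG2; 24 h exposure; RNA → oligo(dT) RT → reporter-specific PCR → 6-FAM primer extension → HpaI cut → CE fluorescence. Gain-of-signal vs DMSO.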

[3] = target: Oxysterols receptor LXR-beta (Homo sapiens) (UniProt P55055); assay: ATG_LXRb_TRANS: Attagene TRANS-FACTORIAL HepG2 Assay for human Liver X Receptor beta (LXRb) (AID 2282981; active = hit-call score of the fitted dose curve at least 0.9, where 1 is the maximum); conditions: HepG2 Attagene TRANS GAL4-LXRb reporter, mRNA
Oxysterols receptor LXR-beta (Homo sapiens), sequence (P55055 whole entry, looked up, the tested form may be a part): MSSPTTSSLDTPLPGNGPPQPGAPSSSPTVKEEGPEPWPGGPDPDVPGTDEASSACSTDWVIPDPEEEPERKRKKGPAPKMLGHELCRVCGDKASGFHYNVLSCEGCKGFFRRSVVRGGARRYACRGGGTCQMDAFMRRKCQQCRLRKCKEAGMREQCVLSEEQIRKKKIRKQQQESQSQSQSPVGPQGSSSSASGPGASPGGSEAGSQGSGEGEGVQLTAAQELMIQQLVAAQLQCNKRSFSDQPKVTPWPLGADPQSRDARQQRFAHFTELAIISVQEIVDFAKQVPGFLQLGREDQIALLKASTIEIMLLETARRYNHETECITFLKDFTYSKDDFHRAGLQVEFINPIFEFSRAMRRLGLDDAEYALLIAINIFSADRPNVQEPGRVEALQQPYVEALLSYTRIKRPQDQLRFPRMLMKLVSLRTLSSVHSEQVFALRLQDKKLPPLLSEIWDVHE
Summary of the method: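 After 24 h of chemical treatment, transfected HepG2 cells yield total RNA; reporter cDNA is PCR-amplified, FAM-labelled, HpaI-cut and run on capillary electrophoresis. Signal reflects chimeric LXRb-Gal4 activity on GAL4-UAS reporters.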

[4] = target: Hepatocyte nuclear factor 4-alpha (Homo sapiens) (UniProt P41235); assay: ATG_HNF4a_TRANS: Attagene TRANS-FACTORIAL HepG2 Assay for human Hepatocyte Nuclear Factor 4 alpha (HNF4a) (AID 2282982; active = hit-call score of the fitted dose curve at least 0.9, where 1 is the maximum); conditions: HepG2 HNF4a transactivation reporter, mRNA readout
Hepatocyte nuclear factor 4-alpha (Homo sapiens), sequence (P41235 whole entry, looked up): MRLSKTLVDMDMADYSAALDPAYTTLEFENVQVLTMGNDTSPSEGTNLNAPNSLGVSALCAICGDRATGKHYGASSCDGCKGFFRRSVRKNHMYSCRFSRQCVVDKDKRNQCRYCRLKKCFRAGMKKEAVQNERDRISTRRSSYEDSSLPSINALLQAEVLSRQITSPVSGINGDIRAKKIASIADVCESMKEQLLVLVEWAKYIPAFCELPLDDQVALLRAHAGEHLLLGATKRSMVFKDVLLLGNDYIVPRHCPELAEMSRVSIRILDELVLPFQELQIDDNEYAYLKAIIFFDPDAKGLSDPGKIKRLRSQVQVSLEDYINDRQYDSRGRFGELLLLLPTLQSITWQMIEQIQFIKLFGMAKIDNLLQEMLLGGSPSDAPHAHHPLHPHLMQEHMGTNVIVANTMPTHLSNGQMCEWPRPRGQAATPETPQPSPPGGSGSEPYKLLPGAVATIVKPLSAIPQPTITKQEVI
Summary of the method: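 Multiplexed reporter assay: transfected HepG2, 24 h exposure, total RNA → oligo(dT) RT → PCR → 6-FAM extension → HpaI digest → CE fluorescence. DMSO = negative control.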

[5] = target: Transcriptional activator Myb (Homo sapiens) (UniProt P10242); assay: ATG_Myb_CIS: Attagene CIS-FACTORIAL HepG2 Assay for human Myeloblastosis (Myb) Proto-Oncogene Transcription Factor (AID 2282986); conditions: HepG2 Attagene CIS-FACTORIAL Myb reporter transcription; actives raise or lower the signal
Transcriptional activator Myb (Homo sapiens), sequence (P10242 whole entry, looked up): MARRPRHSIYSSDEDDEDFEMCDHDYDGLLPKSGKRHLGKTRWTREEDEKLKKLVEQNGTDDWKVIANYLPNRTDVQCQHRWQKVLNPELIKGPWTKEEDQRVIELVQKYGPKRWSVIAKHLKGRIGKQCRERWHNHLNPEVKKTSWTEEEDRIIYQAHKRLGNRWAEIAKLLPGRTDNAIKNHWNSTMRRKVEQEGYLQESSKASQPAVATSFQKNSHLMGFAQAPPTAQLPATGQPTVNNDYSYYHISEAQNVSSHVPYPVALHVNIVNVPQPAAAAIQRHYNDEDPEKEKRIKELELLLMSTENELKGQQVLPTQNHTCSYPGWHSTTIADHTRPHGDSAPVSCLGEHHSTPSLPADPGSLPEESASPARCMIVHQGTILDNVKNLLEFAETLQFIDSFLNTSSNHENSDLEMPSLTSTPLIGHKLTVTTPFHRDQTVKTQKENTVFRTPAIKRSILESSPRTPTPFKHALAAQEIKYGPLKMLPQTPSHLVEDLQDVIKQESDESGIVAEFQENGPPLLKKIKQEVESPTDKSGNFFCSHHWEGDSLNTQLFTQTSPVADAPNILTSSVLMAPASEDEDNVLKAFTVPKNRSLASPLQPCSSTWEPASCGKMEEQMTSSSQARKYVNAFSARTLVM
Summary of the method: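 Endogenous transcription factor activity at a Myb-responsive cis element is reported in human liver HepG2 cells after 24 h chemical treatment. Reporter mRNA is detected by RT-PCR and capillary electrophoresis fluorescence, with DMSO as baseline.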

[6] = target: Nuclear respiratory factor 1 (Homo sapiens) (UniProt Q16656); assay: ATG_NRF1_CIS: Attagene CIS-FACTORIAL HepG2 Assay for human Nuclear Respiratory Factor 1 (NRF1) Orphan Gene (AID 2282987); conditions: HepG2 NRF1 cis-element reporter, Attagene multiplex; actives raise or lower the signal
Nuclear respiratory factor 1 (Homo sapiens), sequence (Q16656 whole entry, looked up): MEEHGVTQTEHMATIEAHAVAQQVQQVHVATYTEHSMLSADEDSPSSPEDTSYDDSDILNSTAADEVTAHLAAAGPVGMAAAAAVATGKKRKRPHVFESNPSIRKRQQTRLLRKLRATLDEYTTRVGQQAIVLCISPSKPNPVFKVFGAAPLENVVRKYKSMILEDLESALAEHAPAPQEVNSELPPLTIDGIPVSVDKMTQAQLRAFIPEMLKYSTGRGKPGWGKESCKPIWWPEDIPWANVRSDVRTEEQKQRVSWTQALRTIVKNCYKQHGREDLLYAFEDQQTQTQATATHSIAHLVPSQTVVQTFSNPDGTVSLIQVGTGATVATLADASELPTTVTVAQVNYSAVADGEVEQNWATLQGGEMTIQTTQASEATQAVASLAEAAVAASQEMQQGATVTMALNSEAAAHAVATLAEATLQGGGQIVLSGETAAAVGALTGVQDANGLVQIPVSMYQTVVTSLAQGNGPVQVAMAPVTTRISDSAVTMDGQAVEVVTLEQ
Summary of the method: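 Human hepatoma HepG2 cells carrying transfected promoter-regulated reporter units were incubated with test chemicals for 24 h. Reporter transcripts were measured by RT-PCR plus capillary electrophoresis, and endpoints derived by bidirectional fitting with DMSO as baseline.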

[7] = ATG_NFI_CIS: Attagene CIS-FACTORIAL HepG2 Assay for human Nuclear Factor I (NFI) (AID 2282989); conditions: HepG2 cis-regulatory reporter, NFI response element transcription; actives raise or lower the signal
Summary of the method: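 Reporter transcripts were measured by RT-PCR with fluorescent primer extension and capillary electrophoresis 24 h post-treatment. HepG2 cells carried transiently transfected cis-regulated reporter constructs reporting endogenous factor activity; gain or loss fitted against DMSO baseline.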

[8] = target: Myc proto-oncogene protein (Homo sapiens) (UniProt P01106); assay: ATG_Myc_CIS: Attagene CIS-FACTORIAL HepG2 Assay for human Myelocytomatosis (Myc) Proto-Oncogene Transcription Factor (AID 2282990); conditions: HepG2, Attagene cis-reporter transcription factor activity; actives raise or lower the signal
Myc proto-oncogene protein (Homo sapiens), sequence (P01106 whole entry, looked up): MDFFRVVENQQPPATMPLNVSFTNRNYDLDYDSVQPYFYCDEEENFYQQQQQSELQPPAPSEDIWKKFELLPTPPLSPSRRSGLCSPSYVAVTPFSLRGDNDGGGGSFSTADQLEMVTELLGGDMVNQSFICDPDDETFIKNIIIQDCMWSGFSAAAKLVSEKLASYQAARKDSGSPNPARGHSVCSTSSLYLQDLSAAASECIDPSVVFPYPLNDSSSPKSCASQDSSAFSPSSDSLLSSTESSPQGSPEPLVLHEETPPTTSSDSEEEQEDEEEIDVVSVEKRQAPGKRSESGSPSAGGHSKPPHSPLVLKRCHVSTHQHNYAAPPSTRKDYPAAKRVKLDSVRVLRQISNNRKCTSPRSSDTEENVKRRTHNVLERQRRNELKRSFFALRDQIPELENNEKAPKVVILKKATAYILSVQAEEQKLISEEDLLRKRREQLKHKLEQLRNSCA
Summary of the method: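 Cells of the HepG2 human liver line bear multiple cis-driven reporter transcription units. Reporter mRNA after 24 h exposure is reverse-transcribed, amplified, labelled and resolved by capillary electrophoresis, with gain- or loss-of-signal fitting relative to DMSO.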

[9] = ATG_NF_kB_CIS: Attagene CIS-FACTORIAL HepG2 Assay for human Nuclear Factor Kappa B (NF-kB) (AID 2282991); conditions: HepG2 Attagene cis-factorial NF-kB reporter mRNA; actives raise or lower the signal
Summary of the method: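 Multiplexed cis-reporter assay in transiently transfected HepG2. 24 h treatment; RNA isolated, RT-PCR, labelled fragments resolved by CE. DMSO baseline.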

[10] = ATG_NRF2_ARE_CIS: Attagene CIS-FACTORIAL HepG2 Assay for human Nuclear Factor Erythroid 2 Related Factor 2 (NFR2) response to Antioxidant Response Elements (ARE) (AID 2282992); conditions: HepG2 Attagene ARE/NRF2 reporter, transcription factor activity; actives raise or lower the signal;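 for AC50: reporter mRNA level measured by RT-PCR and capillary electrophoresis fluorescence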
Summary of the method: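 Endogenous transcription factor activity in human liver HepG2 cells is tracked via a cis-element-driven reporter within a multiplexed set. mRNA induction is read by RT-PCR and capillary electrophoresis after 24 h, with DMSO as baseline.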

[11] = ATG_Oct_MLP_CIS: Attagene CIS-FACTORIAL HepG2 Assay for human Octamer-Binding Transcription Factor (Oct) (AID 2282993); conditions: HepG2 Attagene cis-factorial Oct reporter, mRNA; actives raise or lower the signal
Summary of the method: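 Readout is reporter transcript level from RT-PCR with fluorescent primer extension and capillary electrophoresis, fitted in both directions against DMSO. Transfected HepG2 reporter units report endogenous factor activity after 24 h dosing.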

[12] = target: Cellular tumor antigen p53 (Homo sapiens) (UniProt P04637); assay: ATG_p53_CIS: Attagene CIS-FACTORIAL HepG2 Assay for human p53 Transcription Factor (AID 2282994); conditions: HepG2 p53 cis-element reporter, Attagene mRNA; actives raise or lower the signal
Cellular tumor antigen p53 (Homo sapiens), sequence (P04637 whole entry, looked up, the tested form may be a part): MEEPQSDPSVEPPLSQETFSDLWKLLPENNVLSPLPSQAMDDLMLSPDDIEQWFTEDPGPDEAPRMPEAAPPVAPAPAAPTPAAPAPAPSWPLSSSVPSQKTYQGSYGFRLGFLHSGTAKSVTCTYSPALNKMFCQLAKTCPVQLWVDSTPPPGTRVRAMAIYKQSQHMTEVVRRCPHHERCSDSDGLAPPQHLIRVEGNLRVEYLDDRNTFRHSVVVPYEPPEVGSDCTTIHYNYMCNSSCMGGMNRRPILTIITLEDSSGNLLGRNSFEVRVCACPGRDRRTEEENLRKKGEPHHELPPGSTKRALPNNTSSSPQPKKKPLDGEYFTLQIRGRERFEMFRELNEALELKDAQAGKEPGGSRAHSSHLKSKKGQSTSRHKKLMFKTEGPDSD
Summary of the method: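 Steps: transfect HepG2 with multiplexed cis reporter constructs; dose chemicals 24 h; extract RNA, reverse-transcribe, PCR-amplify reporter sequences; FAM-label, HpaI-digest, resolve fragments by CE. Activity fitted both directions relative to DMSO.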

[13] = BSK_3C_TissueFactor: BioMAP Diversity Plus: 3C Assay for Tissue Factor Biomarker Activity (AID 2282997); conditions: BioMAP 3C HUVEC, tissue factor biomarker readout; actives raise or lower the signal
Summary of the method: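 Cells used were primary human umbilical vein endothelial cells. They were dosed with chemical, and after 24 h Tissue Factor was quantified by ELISA. Curves were fitted bidirectionally with DMSO as baseline.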

[14] = ATG_GAL4_TRANS: Attagene TRANS-FACTORIAL HepG2 Assay for GAL4 (Internal Marker) (AID 2282976; active = hit-call score of the fitted dose curve at least 0.9, where 1 is the maximum); conditions: HepG2 Attagene TRANS GAL4 internal marker reporter
Summary of the method: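 Fluorescence from capillary electrophoresis of labelled RT-PCR products quantifies reporter mRNA induction after 24 h dosing of HepG2 cells carrying transfected GAL4-UAS reporter transcription units. Vehicle DMSO serves as baseline.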

[15] = target: Oxysterols receptor LXR-alpha (Homo sapiens) (UniProt Q13133); assay: ATG_LXRa_TRANS: Attagene TRANS-FACTORIAL HepG2 Assay for human Liver X Receptor alpha (LXRa) (AID 2282980; active = hit-call score of the fitted dose curve at least 0.9, where 1 is the maximum); conditions: HepG2 Attagene TRANS reporter, LXRa transactivation
Oxysterols receptor LXR-alpha (Homo sapiens), sequence (Q13133 whole entry, looked up): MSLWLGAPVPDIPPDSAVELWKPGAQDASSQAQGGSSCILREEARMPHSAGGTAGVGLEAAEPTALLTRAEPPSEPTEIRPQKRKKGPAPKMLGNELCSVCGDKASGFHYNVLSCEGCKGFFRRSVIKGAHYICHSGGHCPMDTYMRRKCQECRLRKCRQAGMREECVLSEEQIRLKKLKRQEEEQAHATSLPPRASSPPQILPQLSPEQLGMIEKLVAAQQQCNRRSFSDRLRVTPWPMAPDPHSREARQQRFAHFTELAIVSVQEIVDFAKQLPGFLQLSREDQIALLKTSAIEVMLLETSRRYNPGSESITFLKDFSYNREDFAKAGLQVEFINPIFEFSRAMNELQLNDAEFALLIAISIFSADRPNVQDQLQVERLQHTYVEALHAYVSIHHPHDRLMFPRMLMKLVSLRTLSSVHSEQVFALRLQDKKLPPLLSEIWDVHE
Summary of the method: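 Transient HepG2 transfectants, 24 h dosing, RT-PCR/CE mRNA reporter quantitation; gain-of-signal vs DMSO.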

[16] = ATG_M_06_TRANS: Attagene TRANS-FACTORIAL HepG2 Assay for M06 Transcription Factor (Internal Marker) (AID 2282983; active = hit-call score of the fitted dose curve at least 0.9, where 1 is the maximum); conditions: HepG2 Attagene TRANS M06 internal marker reporter
Summary of the method: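 Human liver HepG2 cells bearing transiently transfected chimeric NR-GAL4 reporter units were treated with chemicals for 24 h. Total RNA was reverse-transcribed, reporter sequences amplified and labelled, then quantified by capillary electrophoresis. Activity was fitted upward relative to DMSO.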

[17] = ATG_M_32_TRANS: Attagene TRANS-FACTORIAL HepG2 Assay for M32 Transcription Factor (Internal Marker) (AID 2282984; active = hit-call score of the fitted dose curve at least 0.9, where 1 is the maximum;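 note: transcript level of a background control reporter unit measured by RT-PCR and capillary electrophoresis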); conditions: HepG2 Attagene TRANS M32 internal marker reporter
Summary of the method: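 Cell-based TRANS-format assay in HepG2: exogenous chimeric GAL4 reporter units transiently expressed, compounds applied 24 h. Reporter mRNA detected by RT-PCR plus capillary electrophoresis; this readout is an internal background marker.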

[18] = target: Nuclear receptor subfamily 4 group A member 2 (Homo sapiens) (UniProt P43354); assay: ATG_NURR1_TRANS: Attagene TRANS-FACTORIAL HepG2 Assay for human Nuclear Receptor Related Protein 1 (NURR1) (AID 2282985; active = hit-call score of the fitted dose curve at least 0.9, where 1 is the maximum); conditions: HepG2 Attagene TRANS reporter, mRNA readout
Nuclear receptor subfamily 4 group A member 2 (Homo sapiens), sequence (P43354 whole entry, looked up, the tested form may be a part): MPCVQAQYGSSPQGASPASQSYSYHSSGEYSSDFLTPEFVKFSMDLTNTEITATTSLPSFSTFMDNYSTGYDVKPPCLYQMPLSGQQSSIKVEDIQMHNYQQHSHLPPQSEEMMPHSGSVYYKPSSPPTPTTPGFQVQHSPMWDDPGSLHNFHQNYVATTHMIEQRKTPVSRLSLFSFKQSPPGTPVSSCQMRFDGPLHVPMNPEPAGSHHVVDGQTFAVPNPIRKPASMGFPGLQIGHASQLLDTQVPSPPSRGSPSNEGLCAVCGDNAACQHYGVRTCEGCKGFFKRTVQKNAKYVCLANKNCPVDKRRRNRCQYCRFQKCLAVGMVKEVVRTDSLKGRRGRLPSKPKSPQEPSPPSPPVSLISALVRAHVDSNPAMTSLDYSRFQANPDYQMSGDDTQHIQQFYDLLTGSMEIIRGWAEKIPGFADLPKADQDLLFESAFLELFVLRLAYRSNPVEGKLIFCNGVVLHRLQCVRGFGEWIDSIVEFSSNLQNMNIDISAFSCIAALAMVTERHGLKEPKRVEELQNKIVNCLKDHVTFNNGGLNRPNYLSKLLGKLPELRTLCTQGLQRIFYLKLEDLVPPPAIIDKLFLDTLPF
Summary of the method: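 Measures transcriptional activation by an exogenous NR-Gal4 chimera in transfected HepG2 liver cells. After 24 h, reporter RNA is reverse-transcribed, amplified and resolved by capillary electrophoresis; DMSO defines baseline.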

Measured: AC50

CC[C@H](C)[C@H]1O[C@]2(C=C[C@@H]1C)C[C@@H]1C[C@@H](C/C=C(\C)[C@@H](O[C@H]3C[C@H](OC)[C@@H](O[C@H]4C[C@H](OC)[C@@H](O)[C@H](C)O4)[C@H](C)O3)[C@@H](C)/C=C/C=C3\CO[C@@H]4[C@H](O)C(C)=C[C@@H](C(=O)O1)[C@]34O)O2 (tested in a mixture with another compound)
active: [13] 12 µM
not listed: [14] | [15] | [16] | [17] | [18]
inactive: all other assays above

CC(C)(C)C(O)C(Oc1ccc(Cl)cc1)n1cncn1 (stereo not given)
active: [10] 4.01 µM
inactive: [1] | [14] | [15] | [3] | [4] | [16] | [17] | [18] | [5] | [6] | [7] | [8] | [9] | [10] | [12] | [13]
